# Results reported in PubChem BioAssay AID1159580 (chemical genetic matrix, 2015).
# About 2,000 (36%) of roughly 5,500 compounds were called active. Roughly 18% stayed inconclusive and do not appear here. This is one part of the list. Unmarked numbers belong to inactive results. Rule as the data show it: active = normalized growth mostly below about 0.91 (no sharp cut-off); inconclusive = no clear call, values can overlap the other calls; inactive = mostly above about 0.92.
# Test: chemical genetic growth profiling, strain panel (AID 1159580);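 also: tested at 20 µM; growth read once vehicle control cultures reached saturation at 30 °C; 1 = growth at the plate median or of vehicle wells; lower values mean less growth of the strain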
# Details: growth OD
smiles,measurement,setting,value
NC(C(=O)O)C(O)C(=O)O (stereo not drawn),normalized growth,"S. cerevisiae deletion strains, locus YJR066W, strain TOR1, hits give low values",0.994
same,normalized growth,"S. cerevisiae deletion strains, locus YJR075W, strain HOC1, hits give low values",1.01
same,normalized growth,"S. cerevisiae deletion strains, locus YKL009W, strain mrt4, hits give low values",1.02
same,normalized growth,"S. cerevisiae deletion strains, locus YKL068W, hits give low values",1.01
same,normalized growth,"S. cerevisiae deletion strains, locus YKL085W, strain MDH1 (second series), hits give low values",0.999
same,normalized growth,"S. cerevisiae deletion strains, locus YKL085W, strain MDH1, hits give low values",0.999
same,normalized growth,"S. cerevisiae deletion strains, locus YKL160W, strain elf1, hits give low values",0.974
same,normalized growth,"S. cerevisiae deletion strains, locus YKR001C, strain vps1, hits give low values",1.02
same,normalized growth,"S. cerevisiae deletion strains, locus YKR026C, strain gcn3, hits give low values",0.997
same,normalized growth,"S. cerevisiae deletion strains, locus YKR091W, strain srl3, hits give low values",0.984
same,normalized growth,"S. cerevisiae deletion strains, locus YLL001W, strain dnm1, hits give low values",0.987
same,normalized growth,"S. cerevisiae deletion strains, locus YLL026W, hits give low values",0.996
same,normalized growth,"S. cerevisiae deletion strains, locus YLL041C, strain sdh2, hits give low values",0.978
same,normalized growth,"S. cerevisiae deletion strains, locus YLR027C, strain aat2, hits give low values",0.998
same,normalized growth,"S. cerevisiae deletion strains, locus YLR039C, strain RIC1, hits give low values",1.02
same,normalized growth,"S. cerevisiae deletion strains, locus YLR058C, strain SHM2, hits give low values",1.01
same,normalized growth,"S. cerevisiae deletion strains, locus YLR102C, strain apc9, hits give low values",1.04
same,normalized growth,"S. cerevisiae deletion strains, locus YLR113W, strain HOG1, hits give low values",1.07
same,normalized growth,"S. cerevisiae deletion strains, locus YLR221C, strain rsa3, hits give low values",1.05
same,normalized growth,"S. cerevisiae deletion strains, locus YLR258W, strain gsy2, hits give low values",0.995
same,normalized growth,"S. cerevisiae deletion strains, locus YLR262C, strain YPT6 (second series), hits give low values",0.973
same,normalized growth,"S. cerevisiae deletion strains, locus YLR262C, strain YPT6, hits give low values",1.02
same,normalized growth,"S. cerevisiae deletion strains, locus YLR268W, strain sec22, hits give low values",1.07
same,normalized growth,"S. cerevisiae deletion strains, locus YLR320W, strain mms22, hits give low values",1.04
same,normalized growth,"S. cerevisiae deletion strains, locus YLR330W, strain CHS5, hits give low values",1.01
same,normalized growth,"S. cerevisiae deletion strains, locus YLR342W, strain FKS1 (second series), hits give low values",1
same,normalized growth,"S. cerevisiae deletion strains, locus YLR342W, strain FKS1, hits give low values",0.999
same,normalized growth,"S. cerevisiae deletion strains, locus YLR357W, strain rsc2, hits give low values",0.982
same,normalized growth,"S. cerevisiae deletion strains, locus YLR370C, strain arc18, hits give low values",0.988
same,normalized growth,"S. cerevisiae deletion strains, locus YLR371W, strain rom2, hits give low values",1.02
same,normalized growth,"S. cerevisiae deletion strains, locus YLR384C, strain iki3, hits give low values",0.981
same,normalized growth,"S. cerevisiae deletion strains, locus YLR418C, strain cdc73, hits give low values",1.03
same,normalized growth,"S. cerevisiae deletion strains, locus YML016C, strain PPZ1, hits give low values",1.01
same,normalized growth,"S. cerevisiae deletion strains, locus YML032C, strain rad52, hits give low values",1.02
same,normalized growth,"S. cerevisiae deletion strains, locus YML120C, strain ndi1, hits give low values",0.96
same,normalized growth,"S. cerevisiae deletion strains, locus YML124C, strain tub3, hits give low values",1.02
same,normalized growth,"S. cerevisiae deletion strains, locus YMR058W, strain fet3, hits give low values",0.99
same,normalized growth,"S. cerevisiae deletion strains, locus YMR078C, strain ctf18, hits give low values",1.04
same,normalized growth,"S. cerevisiae deletion strains, locus YMR125W, strain sto1, hits give low values",0.95
same,normalized growth,"S. cerevisiae deletion strains, locus YMR129W, hits give low values",1
same,normalized growth,"S. cerevisiae deletion strains, locus YMR205C, strain PFK2, hits give low values",0.966
same,normalized growth,"S. cerevisiae deletion strains, locus YMR223W, strain ubp8, hits give low values",1.03
same,normalized growth,"S. cerevisiae deletion strains, locus YMR231W, strain pep5, hits give low values",0.993
same,normalized growth,"S. cerevisiae deletion strains, locus YMR307W, strain GAS1, hits give low values",1.08
same,normalized growth,"S. cerevisiae deletion strains, locus YNL067W, strain RPL9B, hits give low values",1.01
same,normalized growth,"S. cerevisiae deletion strains, locus YNL071W, strain lat1, hits give low values",0.982
same,normalized growth,"S. cerevisiae deletion strains, locus YNL153C, strain GIM3, hits give low values",1.01
same,normalized growth,"S. cerevisiae deletion strains, locus YNL183C, strain NPR1, hits give low values",0.982
same,normalized growth,"S. cerevisiae deletion strains, locus YNL209W, strain ssb2, hits give low values",0.982
same,normalized growth,"S. cerevisiae deletion strains, locus YNL233W, strain BNI4, hits give low values",1.01
same,normalized growth,"S. cerevisiae deletion strains, locus YNL248C, strain rpa49, hits give low values",0.94
same,normalized growth,"S. cerevisiae deletion strains, locus YNL250W, strain rad50, hits give low values",1.05
same,normalized growth,"S. cerevisiae deletion strains, locus YNL271C, strain bni1, hits give low values",1.03
same,normalized growth,"S. cerevisiae deletion strains, locus YNL298W, strain CLA4, hits give low values",1.05
same,normalized growth,"S. cerevisiae deletion strains, locus YNL307C, strain MCK1, hits give low values",1.03
same,normalized growth,"S. cerevisiae deletion strains, locus YNL322C, strain KRE1 (second series), hits give low values",0.98
same,normalized growth,"S. cerevisiae deletion strains, locus YNR049C, strain mso1, hits give low values",0.981
same,normalized growth,"S. cerevisiae deletion strains, locus YNR052C, strain pop2, hits give low values",1.04
same,normalized growth,"S. cerevisiae deletion strains, locus YOL012C, strain htz1",1.88 [resistant] (active)
same,normalized growth,"S. cerevisiae deletion strains, locus YOL147C, strain pex11, hits give low values",1.02
same,normalized growth,"S. cerevisiae deletion strains, locus YOR001W, strain rrp6, hits give low values",1.01
same,normalized growth,"S. cerevisiae deletion strains, locus YOR061W, strain CKA2, hits give low values",1.01
same,normalized growth,"S. cerevisiae deletion strains, locus YOR069W, strain VPS5, hits give low values",1
same,normalized growth,"S. cerevisiae deletion strains, locus YOR070C, strain gyp1, hits give low values",1.03
same,normalized growth,"S. cerevisiae deletion strains, locus YOR080W, strain dia2, hits give low values",0.996
same,normalized growth,"S. cerevisiae deletion strains, locus YOR083W, strain WHI5, hits give low values",0.979
same,normalized growth,"S. cerevisiae deletion strains, locus YOR106W, strain vam3, hits give low values",0.956
same,normalized growth,"S. cerevisiae deletion strains, locus YOR136W, strain idh2, hits give low values",1.03
same,normalized growth,"S. cerevisiae deletion strains, locus YOR144C, strain elg1, hits give low values",1.02
same,normalized growth,"S. cerevisiae deletion strains, locus YOR184W, strain ser1, hits give low values",1.03
same,normalized growth,"S. cerevisiae deletion strains, locus YOR231W, strain MKK1, hits give low values",1.09
same,normalized growth,"S. cerevisiae deletion strains, locus YOR265W, strain rbl2, hits give low values",0.987
same,normalized growth,"S. cerevisiae deletion strains, locus YOR270C, strain vph1, hits give low values",1.01
same,normalized growth,"S. cerevisiae deletion strains, locus YOR290C, strain snf2, hits give low values",0.926
same,normalized growth,"S. cerevisiae deletion strains, locus YOR316C, strain cot1, hits give low values",1.02
same,normalized growth,"S. cerevisiae deletion strains, locus YPL051W, strain arl3, hits give low values",1
same,normalized growth,"S. cerevisiae deletion strains, locus YPL055C, strain LGE1, hits give low values",1.03
same,normalized growth,"S. cerevisiae deletion strains, locus YPL078C, strain atp4, hits give low values",0.949
same,normalized growth,"S. cerevisiae deletion strains, locus YPL106C, strain sse1, hits give low values",0.954
same,normalized growth,"S. cerevisiae deletion strains, locus YPL240C, strain hsp82, hits give low values",0.996
same,normalized growth,"S. cerevisiae deletion strains, locus YPL241C, strain CIN2, hits give low values",1
same,normalized growth,"S. cerevisiae deletion strains, locus YPL256C, strain CLN2, hits give low values",1.03
same,normalized growth,"S. cerevisiae deletion strains, locus YPR119W, strain clb2, hits give low values",1.02
same,normalized growth,"S. cerevisiae deletion strains, locus YPR141C, strain kar3, hits give low values",1.02
same,normalized growth,"S. cerevisiae deletion strains, locus YPR163C, strain tif3, hits give low values",1.03
same,normalized growth,"S. cerevisiae deletion strains, locus YPR167C, strain met16, hits give low values",1.02
same,normalized growth,"S. cerevisiae deletion strains, strain wtn01, hits give low values",1.03
same,normalized growth,"S. cerevisiae strains, strain wild type, hits give low values",1.01
